# According to PubChem BioAssay AID631 (The Scripps Research Institute Molecular Screening Center, 2007):
# Hit rate of the full screen: of about 200,000 compounds, about 810 (0.41%) were called active. Shown is part of a subset that was picked to be rich in actives. Unmarked numbers belong to inactive results. No stated cut-off is given here; in the data, active means activation above about 19%; inactive means the rest.
# Target: Peroxisome proliferator-activated receptor gamma (Homo sapiens) (UniProt P37231)
# Test: enhancers of SRC-1 binding to PPARgamma – biochemical, primary screen (AID 631);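 further: 0% = DMSO and 100% = reference agonist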
# Conditions: PPARgamma-SRC-1 coactivator recruitment biochemical assay; at 8 µM; hits give high values
# Sequence of Peroxisome proliferator-activated receptor gamma (Homo sapiens) (P37231 whole entry, looked up): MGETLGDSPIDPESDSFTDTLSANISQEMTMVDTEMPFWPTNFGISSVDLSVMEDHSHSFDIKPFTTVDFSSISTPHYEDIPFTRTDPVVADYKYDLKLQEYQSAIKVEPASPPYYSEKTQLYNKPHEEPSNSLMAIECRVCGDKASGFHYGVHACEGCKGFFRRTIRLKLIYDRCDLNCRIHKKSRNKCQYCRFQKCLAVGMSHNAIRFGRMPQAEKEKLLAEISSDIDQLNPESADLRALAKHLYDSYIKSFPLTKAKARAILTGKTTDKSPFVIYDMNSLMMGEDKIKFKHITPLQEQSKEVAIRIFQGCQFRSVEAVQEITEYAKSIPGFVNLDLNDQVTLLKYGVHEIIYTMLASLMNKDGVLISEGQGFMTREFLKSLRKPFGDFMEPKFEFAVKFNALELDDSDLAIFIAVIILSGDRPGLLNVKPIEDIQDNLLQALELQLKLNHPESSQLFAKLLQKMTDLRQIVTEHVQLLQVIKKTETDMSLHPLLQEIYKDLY
row,SMILES,activation
1,CC(=O)Nc1ccccc1OC(C)C(=O)N1CCC(C)CC1 (centres undefined),3.2%
2,CC1(C)CN(c2ccc(-c3ccnc4ncnn34)cc2)C1=O,-2.6%
3,C=CCNC(=O)CSc1nc2sc(C)c(C)c2c(=O)[nH]1,1.1%
4,O=C(NNc1cc(Cl)ccc1Cl)c1cccnc1Cl,5%
5,CC(Sc1cccc[n+]1[O-])C(=O)Nc1cccc(S(=O)(=O)N2CCOCC2)c1 (centres undefined),-5.3%
6,COC(=O)c1ccc(S(=O)(=O)c2ccc(C(=O)OC)s2)s1,26.8% (active)
7,COc1ccc(NS(=O)(=O)c2cc(NC(=O)CC(=O)c3ccc([N+](=O)[O-])cc3)ccc2C)cc1,2.2%
8,CCN1CCN(c2cc3nc(C)n(Cc4ccccc4)c(=O)c3cc2NC(=O)c2ccccc2F)CC1,3.9%
9,COc1ccc(C2c3[nH]c4ccccc4c3CCN2CCCn2cccn2)cc1C (centres undefined),-5%
10,COCC1CCCN(Cc2nc(-c3ccc4c(c3)OCO4)no2)C1 (centres undefined),10.9%
11,COc1cccc(CNC(=O)Cc2csc(Nc3nc(=S)[nH]c4ccccc34)n2)c1,-3.6%
12,CCCNC(=O)c1c(Cl)cnn1-c1ccc(C)cc1,-0.9%
13,Cc1nc2ccccc2cc1OCc1ccc(F)cc1,-0.6%
14,CCCn1c(=S)[nH]c2ccc(C(F)(F)F)cc21,7.7%
15,COc1ccc(/C(O)=C2/C(=O)C(=O)N(c3nc(C)c(C)s3)C2c2ccco2)cc1 (centres undefined),22.1% (active)
16,CC(=O)Nc1ccc(CN2CCN(Cc3ccc(F)c(F)c3)C(CCO)C2)cc1 (centres undefined),3.4%
17,COc1ccc(-n2c(C)cc(C(=O)COC(=O)c3cc(OC)c(OC)cc3NC(=O)c3cccs3)c2C)cc1,8.5%
18,Cc1ccc2nc(-c3cccc(Br)c3)cc(C(=O)Nn3cnnc3)c2c1,-0.9%
19,CC1=C(C(=O)N(C)C)C(c2ccccc2OC(F)F)NC(=O)N1 (centres undefined),6.7%
20,Cc1n[nH]c(=S)n1/N=C/c1ccc(Br)o1,7.5%
21,CCn1ccnc1CN(C)Cc1nc(-c2ccc3c(c2)OCO3)no1,3.8%
22,Cc1nc(SCc2ccc(F)cc2)c([N+](=O)[O-])[nH]1,5.8%
23,CC(=O)c1cccc(CN2CCC(CO)(Cc3ccccc3)CC2)c1,0%
24,NC(=O)CSc1oc(-c2cccs2)nc1S(=O)(=O)c1ccccc1,20.3% (active)
25,CCN(CC)c1ccc(C(=O)N/N=C(\C)c2cccc(OC)c2)cc1,9.4%

row,SMILES,activation
1,CCCN1CNC(=S)N(CCc2ccccc2)C1,4%
2,Cc1cc(Nc2ccccc2)n(C(=O)c2ccc(N)cc2)n1,3.5%
3,CCOC(=O)Cc1cc(=O)[nH]c(=O)[nH]1,1.2%
4,COc1ccc(C(=O)C[n+]2ccc(C)cc2)cc1,0.2%
5,Cc1nn(C)c(C(=O)NNC(=S)NC2CCCCC2)c1Cl,-8.4%
6,Cc1ccc(-c2ccc(/C=C(\C#N)C(N)=S)o2)c([N+](=O)[O-])c1,22.9% (active)
7,CC1CN(CCCOc2ccccc2-c2ccccc2)CC(C)O1 (centres undefined),6.7%
8,C=CCn1c(-c2sc(-c3ccccc3)nc2C)n[nH]c1=S,0.8%
9,Cc1ccc(OCC(=O)Nc2ccc(-c3nc4ncccc4o3)cc2)cc1,19.5% (active)
10,CCn1c(=O)cc(SCC(=O)NCCC2=CCCCC2)c2ccccc21,13.8%
11,COc1ccc(Nc2nc(=O)[nH]nc2C)cc1,5.2%
12,CCc1nc2ccccc2c(C(=O)OC2CCCCC2=O)c1C (centres undefined),12.2%
13,COc1cccc(NC(=S)NCc2ccco2)c1,-2.7%
14,COc1ccc(OC)c(C(=O)CSc2nnc(-c3cccs3)o2)c1,11.4%
15,O=C(O)c1ccc(N/N=C/c2ccc3ncccc3c2)cc1,7.5%
16,O=C(O)C1C2CC2CN1C(=O)c1ccc(Cl)cc1Cl (centres undefined),4.2%
17,CCn1c(SCC(=O)Nc2cccc(F)c2)nnc1-c1cc2cc(Br)ccc2o1,24.4% (active)
18,Cc1ccc(-c2cc(C(=O)NCc3cn(C)nc3C)c3cc(Br)ccc3n2)cc1,22.7% (active)
19,Cc1cc(C)cc(C(=O)N(CCc2ccccc2)C2=CC3CCC(C2)N3C)c1 (centres undefined),-4.8%
20,CCN(CC)CCCNC(=O)CCc1ccccc1,3.3%
21,Cn1c(-c2sccc2OCc2cccc(C(F)(F)F)c2)n[nH]c1=S,2.2%
22,O=C(/C=C/Nc1ccccc1OC(F)(F)F)C(F)(F)F,-4.7%
23,CCOC(=O)C1CCN(C(=O)CSc2cc(=O)n(C)c3ccccc23)CC1,49.8% (active)
24,COC(=O)CSc1nccc(-c2cccs2)n1,4.8%
25,O=C(C1CCN(S(=O)(=O)c2cccs2)CC1)N1CCCCCC1,-1.2%

row,SMILES,activation
1,CC(C)C(NC(=O)C1CCC(C(C)(C)C)CC1)C(=O)NCCCN1CCCCC1 (centres undefined),13.2%
2,O=c1c2ccccc2c(-c2ccccc2)nn1Cc1ccccc1,1%
3,COc1cc(C2CC(=O)N3CN(Cc4ccccc4)CSC3=C2C#N)ccc1OCc1ccccc1 (centres undefined),19% (active)
4,CC(C)(C)CC(=O)Nc1nnc(SCC(=O)NCc2cccs2)s1,10.6%
5,O=C(O)/C=C\C(=O)Nc1ccc(OCc2ccccc2)cc1,5.5%
6,Cc1cc(C)c2cc(CN(Cc3nnnn3Cc3ccc(F)cc3)C3CCCC3)c(=O)[nH]c2c1,2.6%
7,Cc1nn(CC(=O)NCc2ccccn2)c(C)c1[N+](=O)[O-],5.4%
8,CN(C)/C(=N\OC(=O)c1ccccc1)c1nonc1N,2.5%
9,CCc1ccc(-n2c(SCc3cc(=O)n4cc(Br)ccc4n3)nc3[nH]ncc3c2=O)cc1,23.4% (active)
10,Cn1c(-c2sc3cc(C(F)(F)F)cnc3c2-c2ccccc2)n[nH]c1=S,36.3% (active)
11,COc1ccc(NS(=O)(=O)c2ccc(O)c(C(=O)OCC(=O)NC3CCCCC3)c2)cc1,4.7%
12,CC(=O)Oc1ccc2c(C)c(CC(C)O)c(=O)oc2c1 (centres undefined),-0.8%
13,CCCOc1ccc(N/C=C/C(=O)C(C)(C)C)cc1,2.3%
14,Cc1nn2cc(-c3ccc(Cl)cc3)cnc2c1Br,9.4%
15,Cc1ccc(NC(=O)CC2C(=O)N(Cc3ccccc3)C(=S)N2NC(=O)c2cccc(F)c2)c(C)c1 (centres undefined),-0.5%
16,COc1cccc(NC(=S)NC(=O)c2c(Cl)c(C)nn2C)c1,30.8% (active)
17,CCS(=O)(=O)Nc1cc(C(=O)OC)ccc1C(=O)OC,7%
18,CCOP(=O)(OCC)C(Nc1ccc([N+](=O)[O-])cc1)c1ccc(Cl)cc1 (centres undefined),-6.5%
19,CSc1c(SCc2ccccc2)cnn(Cc2ccccc2)c1=O,24% (active)
20,O=C(C1CCN(C2CCN(Cc3cccc4c3OCO4)CC2)CC1)N1CCOCC1,1.6%
21,CC(=O)c1ccc(-n2nnnc2SCC(=O)N2CCN(C(=O)c3ccco3)CC2)cc1,0.3%
22,COc1ccccc1C1/C(=C(/O)c2ccc(C)cc2)C(=O)C(=O)N1Cc1ccco1 (centres undefined),10.8%
23,COC(=O)NNC1=CC(=O)CC(C)(C)C1,5.4%
24,CC(=O)n1c(C=Nc2ccccc2)c(O)c2ccccc21,22.7% (active)
25,CCOc1ccc(S(=O)(=O)Nc2ccncc2)c(C)c1C,7.6%

row,SMILES,activation
1,O=C(NCCOc1ccccc1F)Nc1ccc(Br)cc1,3.6%
2,CCOc1cccc(C(=O)Nc2cccnc2)c1,4.5%
3,O=C(Nc1nnc(Cc2ccc(Cl)cc2)s1)c1cccnc1,0%
4,COc1ccc2c(c1)CCc1cn3ncc(C#N)c3nc1-2,2.5%
5,Nc1ccc(Nc2ccccc2)cc1,20.9% (active)
6,COc1cc(OC)c(C2=NOC(C(=O)Nc3c(C)n(C)n(-c4ccccc4)c3=O)C2)cc1Cl (centres undefined),3.3%
7,CC(C)N(Cc1ccccc1)C(=S)Nc1ccc(OC(F)F)cc1,-4.1%
8,CCOc1ccc(N(CC(=O)NCCc2ccc(OC)cc2)S(C)(=O)=O)cc1,0.5%
9,CC(C)NC(=O)CSc1ccccc1C(=O)NCc1ccc2c(c1)OCO2,-1.4%
10,CCOC(=O)CC(=O)CSc1nc(-c2ccccc2)cc(-c2ccc(Cl)cc2)c1C#N,22.2% (active)
11,O=C(Nn1cnc2ccccc2c1=O)c1ccccc1,12.8%
12,Cc1nnc(SCCCCSc2nnc(C)c(=O)[nH]2)[nH]c1=O,4.2%
13,Cc1cccc(C)c1NC(=O)C1(C)c2cccc[n+]2CC(=O)N1Cc1cccs1 (centres undefined),-2.9%
14,COc1cc(C2C(C(=O)c3ccc(C)o3)=C(O)C(=O)N2Cc2cccnc2)ccc1O (centres undefined),-0.3%
15,CCn1c(CNC(=O)c2ccco2)nnc1SCC(=O)Nc1cccc(F)c1,1.6%
16,COc1ccc(Cl)cc1C(=O)NCc1cn(C)nc1C,0.6%
17,Cc1ccc(OCC(=O)OC(C)CN(C)Cc2ccccc2)cc1 (centres undefined),5%
18,C/C(=N\NC(=O)OC(C)(C)C)c1ccc[nH]1,-0.7%
19,Cc1cc(-c2ccc(/C=N/n3cnnc3)o2)c([N+](=O)[O-])cc1C,-9.4%
20,O=C(Cc1ccccc1)NNS(=O)(=O)c1ccc([N+](=O)[O-])cc1,0.6%
21,CCOc1cc(C2C(C(=O)OC(C)C)=C(C)NC3=C2C(=O)CCC3)cc([N+](=O)[O-])c1O (centres undefined),-1%
22,Cc1cc(C)c2cc(CN(Cc3cccs3)Cc3nnnn3CC3CCCO3)c(=O)[nH]c2c1 (centres undefined),23.5% (active)
23,O=C(O)Cc1sc(-c2ccccc2)nc1-c1cccs1,28.9% (active)
24,O=C(CSCc1ccc(Cl)cc1)N1CCCCC1,2%
